In PubChem BioAssay AID504332 (National Center for Advancing Translational Sciences (NCATS), 2011):
Among all 350,000 compounds or so, about 31,000 (8.9%) were called active. About 15% were inconclusive and are not listed. Calls come from the whole dose curve; as a rule, active = well fitted inhibition curve with a large enough effect; inconclusive = small, poorly fitted or top-dose-only effect; inactive = no such curve, though single readings can be large or run the other way. Many of the other results were omitted from the sample, so actives are more common in it than they were.

Target: Histone-lysine N-methyltransferase EHMT2 (Homo sapiens) (UniProt Q96KQ7)
Sequence (Q96KQ7 913-1193 limits assumed): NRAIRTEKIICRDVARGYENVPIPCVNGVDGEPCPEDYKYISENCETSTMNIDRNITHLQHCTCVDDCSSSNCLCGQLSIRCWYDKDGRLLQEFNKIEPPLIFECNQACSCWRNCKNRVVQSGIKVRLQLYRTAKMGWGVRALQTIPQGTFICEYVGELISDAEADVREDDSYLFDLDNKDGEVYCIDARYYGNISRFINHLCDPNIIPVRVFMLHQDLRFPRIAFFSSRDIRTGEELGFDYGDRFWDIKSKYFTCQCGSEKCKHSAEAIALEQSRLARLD
Experiment: qHTS Assay for Inhibitors of Histone Lysine Methyltransferase G9a; note: nearly all actives have a fitted effect of over 75% in size
Settings: G9a H3K9 monomethylation, AlphaScreen, 2 h; series mostly up to 59 µM
Source text: Methylated lysines, on the N-terminal tails of histone proteins serve as epigenetic markers to recruit factors that can then modify local chromatin structure to lead to functional consequences. G9a and other members of the SUV39 family of the SET domain-containing superfamily of histone lysine methyltransferases (HMT) have been identified to specifically methylate Lys9 of histone H3 (H3K9). G9a catalyzes the mono- and di-methylation of H3K9 in mammalian euchromatic regions, where the resulting H3K9me2 is indicative of transcriptional repression. […] The inhibition of G9a will result in transcriptional activation and work synergistically with DNA methyltransferase and histone deacetylase inhibitors, to kill cancer cells. This qHTS assay for identification of G9a inhibitors is a chemiluminescence based AlphaScreen (PerkinElmer). Methylation of biotinylated-histone peptide is measured through specific antibody-based detection, in conjunction with streptavidin-coated donor and anti-IgG antibody-coated acceptor beads. The method is particularly well suited for detection of inhibitors acting by the desired histone peptide competitive mechanism and is applicable to testing other HMTs. Although AlphaScreen has significant advantages with its utility in a variety of epigenetic target assays, the primary screening data provided in this deposition should be used with caution due to the prevalence of screening artifacts. An AlphaScreen counterscreen is highly recommended to be run against any putative actives to eliminate non specific artifacts. Alternatively, one can use other AlphaScreen assays in PubChem to filter out promiscuous hits. Quinn et al. A chemiluminescence-based method for identification of histone lysine methyltransferase inhibitors. Mol Biosyst 6(5): 782-8. 2010. PMID: 20567762 [2] Baell,Holloway. New substructure filters for removal of pan assay interference compounds (PAINS) from screening libraries and for their exclusion in bioassays. J Med Chem. 53(7):2719-40. 2010. PMID: 20131845 NIH Molecular Libraries Probe Production Network [MLPCN] NIH Chemical Genomics Center [NCGC] Structural Genomics Consortium (SGC) NIH Grant: 5U54 MH084681-02
To each well of a 1,536w plate, 2ul of HMT enzyme (final 20nM) were added, using a nanoliter dispenser. The G9a- and GLP-inhibitor BIX-01294 (CID: 25150857) are used as an intraplate control, with a 16-point titration in duplicate. A Kalypsys pin-tool transferred 23nl of library compound solution in DMSO to each well. Following a 15 min incubation of enzyme with compounds at room temperature, 1ul mixture of b-H3K9 peptide substrate (final 500nM) and SAM cofactor (final 20uM) were added. Reactions were allowed to proceed at room temperature for 2 hours. Methylated b-H3K9 peptide product was detected with 0.5 ug/mL rabbit polyclonal anti-monomethyl histone H3K9 antibody (Abcam Inc., Cambridge, MA) and 20 ug/mL each streptavidin-coated donor and anti-rabbit IgG acceptor AlphaScreen beads. Antibody and beads were added in a 1ul dispense, for a final volume of 4ul, and plates were incubated, protected from the light, for 10 min at room temperature. Microplates were then read on an EnVision multilabel plate reader using the 1,536 plate HTS AlphaScreen aperture (excitation time 80 ms, measurement time 240 ms).
% is set by controls: 0 for no effect and ±100 for the full control effect; potency is the fitted concentration of half-maximal effect.

Potency, active:
Cc1ccccc1-c1nc(C#N)c(NCc2ccco2)o1 39.8 µM
COc1ccc(C(=O)NC(=S)NC2CCCCC2)cc1 39.8 µM
Brc1ccc(-c2csc(N/N=C/c3cccnc3)n2)cc1 14.1 µM
CC1(C(=O)NCCc2c[nH]c3ccccc23)C=CC2(CCCCC2)N1C(=O)c1ccccc1 (stereo not given) 79.4 µM
Cc1c(-c2ccccc2)cn2c1-c1ccc(C)n1CC2 44.7 µM
CCN(C(=O)CSc1ncn[nH]1)c1cccc2ccccc12 22.4 µM
Cc1ccc2cc(C#N)c(NCCNC(=S)NCCCN3CCOCC3)nc2c1 39.8 µM
Oc1ccc2ccccc2c1C=Nc1ccccc1 2.51 µM
N#C/C=C\Oc1ccc(Cl)cc1N 44.7 µM
COc1cc(/C=N\Nc2nc(-c3cccs3)c(NC(C)=O)s2)ccc1O 11.2 µM
O=C(O)CCC(=O)NCc1ccc2[nH]c3c(c2c1)CCCC3 50.1 µM
Cc1cc(NC(=O)CN2CCC(O)(c3cccc(F)c3)CC2)no1 8.91 µM
O=C1CCN(C(=O)Nc2ccccc2)N1 7.94 µM
Cc1ccc(C2NC(C(=O)O)CS2)cc1 (stereo not given) 31.6 µM
C=C1c2cc(CC)ccc2NC(=O)N1c1ccc(C)cc1 11.2 µM
CC(=O)Nn1cc2c(=O)n(C)c(=O)n(C)c2c1 35.5 µM
Cc1cccc(S(=O)(=O)N2CN(CC3CCCO3)c3nc4ccccc4nc32)c1 (stereo not given) 50.1 µM
Fc1cccc(Cl)c1CSc1ccc(-c2ccco2)nn1 31.6 µM
Cn1cccc1Cc1nnc(SCC(=O)NCCc2ccccc2)n1-c1ccc(F)cc1 56.2 µM
Oc1c(C=Nc2cccc3nsnc23)ccc2ccccc12 2.24 µM

Potency, inactive:
COc1cc(OC)cc(C(=O)Nc2c(C(=O)Nc3ccc(F)cc3)oc3ccccc23)c1
CC(=O)Nc1ccc(NC(=O)c2cc3sccc3n2Cc2ccc(F)cc2)cc1
CCCCNC(=O)c1ccc(-n2c(=S)[nH]c3ccccc3c2=O)cc1
O=C(CN(CC1CCCO1)C(=O)CNS(=O)(=O)c1ccc(Cl)cc1)NCc1ccccc1 (stereo not given)
CCCOc1ccc(NC(=O)CC2C(=O)N(C)C(=S)N2Cc2ccc3c(c2)OCO3)cc1 (stereo not given)
COc1cccc(C(=O)Nc2ccc3nc4n(c(=O)c3c2)CCCCC4)c1
CC(=O)Nc1ccc(S(=O)(=O)N2CCN(c3ccccc3)CC2)cc1
CCCCSc1ncnc2c1sc1nc(N3CCOCC3)c3c(c12)CCCC3
Cc1ccc(F)cc1NC(=O)CCSc1nc(-c2ccco2)cc(C(F)(F)F)n1
COc1cccc(NC(=O)CN2C(=O)c3ccccc3Sc3ncccc32)c1
O=C(Cc1ccc([N+](=O)[O-])cc1)Nc1ccc(C(=O)N2CCOCC2)cc1
O=C(N/N=C/c1cc([N+](=O)[O-])ccc1O)/C(=C\c1cccs1)NC(=O)c1ccccc1
COc1ccc(NC(=O)c2sc(N)nc2-c2ccccc2)cc1
O=C(Nc1n[nH]c(C(F)(F)F)n1)c1cccs1
CCc1nc(Nc2ccc3nccnc3c2)c2oc3ccccc3c2n1
CCN(C(=O)COC(=O)c1c(C)nn(-c2ccccc2)c1Cl)c1c(N)n(Cc2ccccc2)c(=O)[nH]c1=O
O=C(O)CCCn1c(=O)c2cccn2c2ccc(F)cc21
COc1ccc(-c2cc(C(=O)N3CCN(Cc4ccc5c(c4)OCO5)CC3)on2)cc1OC
COc1ccc(/C(C)=N/NC(=O)c2ccc3nc[nH]c3c2)cc1
Cn1c(SCc2ccc(F)cc2)nnc1-c1ccncc1
CCc1ccc(NC(=O)c2cc(S(=O)(=O)NC3CCCCCC3)ccc2F)cc1
CSc1ccccc1OCc1cc(C(=O)N2C[C@H]3CC[C@H]2C3)no1
CC(=O)Nc1cc(C(=O)NCc2ccc(F)cc2)ccc1Sc1ccc(F)cc1
CCN1CCN(c2cc(C)c3cc(NC(=O)c4cc(Cl)ccc4OC)ccc3n2)CC1
CCOC(=O)CSc1nc2sc3c(c2c(=O)[nH]1)CC(C)(C)OC3
Cc1c(CCNC(=O)c2ccc(C(F)(F)F)cc2)sc2nc(-c3ccc(F)cc3)nn12
Cc1ccc(OCC(=O)OCc2cc(=O)n3nc(C4CC4)sc3n2)cc1
O=C(Nc1ccc(O)c(-c2nc3ccccc3o2)c1)c1ccc(-c2cccc(Cl)c2)o1
NC(=O)N/N=C\c1cccs1
CN(CC(=O)Nc1c(Cl)cccc1Cl)C(=O)CC1OC(=O)c2ccccc21 (stereo not given)
Cc1cccc(OCc2ccc(C(=O)Nc3ccc(F)cc3)cc2)c1
CCCCc1ccc(NS(=O)(=O)c2cccc(C(=O)N3CCCN(C)CC3)c2)cc1
COc1ccc(C)cc1NC(=O)CN(C)S(=O)(=O)c1ccc2c(c1)n(C)c(=O)c(=O)n2C
CCOC(=O)C1=C(c2ccccc2)Nc2ncnn2C1c1ccc(Cl)cc1 (stereo not given)
COc1cccc(NC(=O)C2CCN(c3cc(C)nc4c(-c5ccc(Cl)cc5)c(C)nn34)CC2)c1
CCOc1ccc(NC(=O)CSc2c3c(nc4ccccc24)CCCC3)cc1
CCOC(=O)c1ccc(CN(Cc2ccccc2)S(=O)(=O)c2ccc(Cl)cc2)cc1
CC(C)CC(=O)NCC(c1ccc2c(c1)OCO2)N1CCN(c2ccc(F)cc2)CC1 (stereo not given)
Cc1nn2c(=O)cc(COC(=O)CNC(=O)c3ccc(F)cc3)nc2s1
O=C(Nc1cc2ccccc2oc1=O)C1CCCCC1
COc1cccc(/C=C2\C=C(c3ccc(C)cc3)OC2=O)c1OC(C)=O
COc1cc2ccccc2cc1C(=O)Nc1cccc(-c2nc3ccccc3o2)c1
Cc1cc(C)n(S(=O)(=O)c2cccc([N+](=O)[O-])c2)n1
O=C(NCCOCc1ccc(Cl)cc1)c1ncn[nH]1
CCc1ccccc1NC(=O)Cc1ccc(NC(=O)N2CCCCc3ccccc32)cc1
COc1cc(C(=O)N2CCOCC2)cc(OC)c1OC
O=C(COc1ccccc1F)NNC(=O)c1ccc(N2CCCCC2)c([N+](=O)[O-])c1
CCOC(=O)c1ccc(NC(=O)Cn2c(=O)n(-c3ccc(C)cc3)c(=O)c3c2cnn3C)cc1
Cc1ccc(S(=O)(=O)N2CCN(C(=O)N3CCOCC3)CC2)c(C)c1
COc1ccc(S(=O)(=O)Nc2cc3c(C(=O)OC(C)C)c(C)oc3c3ccccc23)cc1
CCCCc1ccc(NC(=O)CN2C(=O)NC(Cc3ccccc3)C2=O)cc1 (stereo not given)
CCCCn1c(N)c(N(CC)C(=O)/C=C/c2ccco2)c(=O)[nH]c1=O
CN(C(=O)c1ccc2c(c1)N(Cc1cccc(Cl)c1)C(=O)c1ccccc1S2=O)C1CCCCC1 (stereo not given)
CCCCn1c(N)c(N(CC(C)C)C(=O)c2cnc(C)cn2)c(=O)[nH]c1=O
CN(CCc1ccccn1)C1CCCN(S(=O)(=O)c2ccccc2Cl)C1 (stereo not given)
Cc1cccc(CC(=O)N2CC(=O)Nc3ccc(F)cc3C2c2ccccc2)c1 (stereo not given)
C=CCn1c(SCC(=O)NCCCO)nc2sc3c(c2c1=O)CCC3

activity, negative = inhibition, inactive:
O=C(CSc1nnc(-c2ccncc2)n1C1CCCCC1)Nc1ccccc1 -7.6% [at 102 µM]
Cc1nn(-c2ccccc2)c(C)c1NC(=O)COC(=O)c1cc(Cl)ccc1O -41% [at 102 µM]
COc1ccc(CNC(=O)CNC(=O)c2sc3ccccc3c2Cl)cc1OC -4.28% [at 102 µM]
O=C(COc1ccccc1O)NC1CCCC1 -42.6% [at 102 µM]
c1cnc(N2CCN(c3ccc4ccccc4n3)CC2)nc1 9.32% [at 102 µM]
Cc1cc(Nc2ccc(C(=O)N3CCCCC3)cc2)c2cccc(C)c2n1 -10.5% [at 102 µM]
Cc1cccc(C(=O)Nc2ccc(Oc3cnccn3)cc2)c1 -1.31% [at 2.33 µM]
O=c1[nH]c(N2CCOCC2)nc2ccccc12 15.6% [at 102 µM]
Cc1ccc(C(=O)NCCc2nnc(SCC(=O)Nc3cccc(C(=O)O)c3)n2C)cc1 10.2% [at 0.501 µM]
Cc1cc(OCCCCOc2ccc(C#N)cc2)ccc1[N+](=O)[O-] 30.7% [at 12.7 µM]
O=C(Nc1cccc(Cl)c1Cl)c1ccccc1NC(=O)C1CC=CCC1C(=O)O (stereo not given) -46.5% [at 102 µM]
CC(=O)Nc1ccc(/C=C/C(=O)c2ccccc2)cc1 -1.87% [at 2.33 µM]
O=C(CCc1nc(-c2ccccc2)no1)Nc1cccc(C(=O)NC2CC2)c1 -5.9% [at 12.7 µM]
CCOc1ccccc1C(=O)NCC(c1ccc(N(C)C)cc1)N1CCCC1 (stereo not given) 2.29% [at 12.7 µM]
COc1ccc(CNC(=O)/C(C#N)=C/c2cccc(OC)c2OC)cc1 44% [at 0.501 µM]
COc1ccc(C(=O)Nc2ccc(C3(C#N)CCCC3)cc2)cc1OC 5.57% [at 0.501 µM]
CC(=O)N1CCc2cc(S(=O)(=O)NC3CCCCC3)ccc21 -3.98% [at 102 µM]
CCOCCCNCc1cc(Br)ccc1OCC 1.6% [at 12.7 µM]
Cc1ccc(Cl)c(OCC(=O)NN2CCN(C)CC2)c1 7.88% [at 102 µM]
CC(C)c1ccc(S(=O)(=O)N2CCN(C(C)C(=O)NC3CCCC3)CC2)cc1 (stereo not given) -7.57% [at 2.33 µM]
COC(=O)C1CCN(C(=O)NC2CC(=O)N(c3ccc4c(c3)OCCO4)C2)CC1 (stereo not given) 21.6% [at 0.501 µM]
CCOc1ncccc1C(=O)OCC(=O)Nc1cccc(S(=O)(=O)N2CCCCCC2)c1 -1.01% [at 2.33 µM]
CCN1CCN(CCNC(=O)c2ccc3c(c2)NC(=O)/C(=C\c2ccc(OC)c(OC)c2)S3)CC1 4.92% [at 0.0925 µM]
